# ChEMBL document CHEMBL4513146, “CO-ADD screening of Karazin Kharkiv National University (Ukraine) compounds”
# Measured potencies and affinities stand elsewhere.
# Tested on: Cryptococcus neoformans
# Settings: Concentration 32 ug.mL-1; ASSAY_TEST Inhibition of Fungal Growth; detection method Resazurin; Absorption (OD600-OD570); plate type 384well; NBS; CORNING #3640
row,SMILES,Inhibition
1,Cc1ccc(Oc2nc3ccccc3n3c(=O)n(CC(=O)Nc4ccc5c(c4)OCO5)nc23)cc1,-25.85%
2,Cc1ccc(CN(c2ccc(C(C)C)cc2)S(=O)(=O)c2cccn3cnnc23)cc1,-16.89%
3,Cc1cccc(Sc2nc3ccccc3n3c(=O)n(CC(=O)Nc4c(C)cc(C)cc4C)nc23)c1,-23.88%
4,COc1cc(OC)c(NC(=O)Cn2nc3ccc(-c4ccc(C)c(C)c4)nn3c2=O)cc1Cl,-20.51%
5,COc1cccc(NC(=O)Cn2nc3ccc(-c4ccc(Cl)cc4)nn3c2=O)c1,-14.88%
6,Cc1ccc(NC(=O)Cn2c(=O)c3nnc(C)n3c3ccccc32)cc1C,-4.45%
7,Cc1cc(NC(=O)CSc2nc3ccccc3n3cnnc23)ccc1Br,-40.95%
8,CCCCOc1ccc(-c2cc3c4nnc(SCC(=O)Nc5ccccc5Cl)n4ccn3n2)cc1,-20.67%
9,O=C(Cn1nc2n(Cc3ccccc3)c(=O)c3ccccc3n2c1=O)Nc1ccc2c(c1)OCO2,-11.06%
10,Cc1nnc2c(=O)n(CC(=O)Nc3ccc(F)cc3)c3ccccc3n12,-6.03%
11,Cc1ccc(-c2ccc3nn(Cc4cccc(F)c4)c(=O)n3n2)cc1C,-8.66%
12,Cc1ccccc1Oc1nccn2c(=O)n(CC(=O)Nc3ccc(C(C)C)cc3)nc12,-9.72%
13,COc1ccc(N(Cc2ccc(F)cc2)S(=O)(=O)c2ccc3nncn3c2)cc1,2.37%
14,Cc1cccc(CN(c2cccc(F)c2)S(=O)(=O)c2ccc3nncn3c2)c1,-4.78%
15,Cc1ccc(NC(=O)Cn2nc3c4cc(-c5ccc(Cl)cc5)nn4ccn3c2=O)cc1C,-22.86%
16,O=C(CCc1nnc2c3cc(-c4ccccc4)nn3ccn12)N1CCN(C(=O)c2ccco2)CC1,-4.62%
17,CCOc1ccc(-n2ccn3c(SCC(=O)Nc4cc(Cl)ccc4OC)nnc3c2=O)cc1,-5.56%
18,Cc1ccc(Sc2nccn3c(=O)n(CC(=O)Nc4c(C)cc(C)cc4C)nc23)c(C)c1,-21.38%
19,Cc1ccccc1-c1noc(Cn2nc3ccc(-c4ccccc4)nn3c2=O)n1,-15.26%
20,CCOc1ccc(-n2ccn3c(SCC(=O)Nc4cc(F)ccc4F)nnc3c2=O)cc1,-1.21%

row,SMILES,Inhibition
1,Cc1cccc(N(Cc2ccc(F)cc2)S(=O)(=O)c2cccn3c(C)nnc23)c1,-8.62%
2,O=C(Cn1nc2c(SCc3ccccc3)nccn2c1=O)NCc1ccc(Cl)cc1,-17.24%
3,COc1ccc(C(=O)CSc2nnc3c(=O)n(-c4ccc(F)cc4)ccn23)cc1OC,-8.42%
4,COC(=O)c1ccc(NC(=O)Cn2nc3c4cc(-c5ccc(OC)cc5)nn4ccn3c2=O)cc1,-33.46%
5,CCOc1ccc(NC(=O)Cn2nc3ccc(SCc4ccc(Cl)cc4)nn3c2=O)cc1,-13.71%
6,Cc1nnc2ccc(S(=O)(=O)N(Cc3cccc(F)c3)c3ccc(F)cc3)cn12,-9.68%
7,Cc1cccc(C)c1NC(=O)Cn1nc2c3cc(-c4ccc(Cl)cc4)nn3ccn2c1=O,-16.41%
8,Cc1oc(-c2cccc(Cl)c2)nc1CSc1nc2ccccc2n2c(C(C)C)nnc12,-17.47%
9,COc1ccccc1N1CCN(C(=O)CSc2nc3ccccc3n3cnnc23)CC1,-5.08%
10,Cc1ccc(-c2cc3c4nn(CC(=O)Nc5ccc6c(c5)OCO6)c(=O)n4ccn3n2)cc1C,-8.66%
11,CCc1ccccc1Sc1nccn2c(=O)n(CC(=O)Nc3c(C)cccc3C)nc12,-15.72%
12,Cc1[nH]c2ccccc2c1C(=O)CSc1nnc2c(=O)n(-c3ccc(Br)cc3)ccn12,-12.52%
13,COc1cccc(CNC(=O)CSc2nnc3c(=O)n(-c4ccc(F)cc4)ccn23)c1OC,-5.56%
14,COc1cccc(CN(c2ccc(F)c(F)c2)S(=O)(=O)c2cccn3c(C)nnc23)c1,-8.71%
15,C=Cc1ccc(CN(c2ccc(C(C)C)cc2)S(=O)(=O)c2cccn3cnnc23)cc1,-17.09%
16,COc1cc(NC(=O)CSc2nnc3c(=O)n(-c4cccc(OC)c4)ccn23)cc(OC)c1,-8.68%
17,COc1ccc(NC(=O)Cn2nc3ccc(-c4ccccc4)nn3c2=O)cc1,-8.43%
18,O=C(CSc1nnc2c(=O)n(-c3ccccc3)ccn12)Nc1ccc(F)cc1F,-4.59%
19,Cc1ccc(Cl)cc1NC(=O)CSc1nnc2n(CC3CCCO3)c(=O)c3sccc3n12 (centres undefined),-15.54%
